# Source: PubChem (National Center for Advancing Translational Sciences (NCATS))
# The entries come from a sample that favours hits as a whole.
# Pf Dd2 inh: blocks in vitro growth of P. falciparum Dd2. P. falciparum Dd2 growth, SYBR Green, 72 h. Potency, µM (doses to about 28.9 µM), actives largely listed as inhibitors. 120,000 compounds, 4.3% hits; active means well fitted inhibition curve with a large enough effect; further: nearly all actives have a fitted effect of over 65% in size
#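 Readout: SYBR Green fluorescence, 485 nm excitation, 535 nm emission, after ~16 h lysis at 37C. Before that, Dd2-infected red cells (2.5% hematocrit) grew 72 h with compound, 29 uM top final concentration.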
# Hits are given with their value; n = inactive.
SMILES,Pf Dd2 inh
COc1ccc(C(=O)NC2CCN(c3cc(-c4ccc(F)cc4)[nH]n3)C2)c(C)c1 (centres undefined),n
Cc1ccc(S(=O)(=O)N(CC(O)Cn2c3ccccc3c3ccccc32)c2cccc(C(=O)N(C)C)c2)cc1 (centres undefined),8.9µM
CC1=C(C(=O)OC(C)C)C(c2cccc(F)c2)N2C(CC(=O)NCc3ccco3)=CSC2=N1 (centres undefined),n
Cc1cc(C(=O)Nc2ccc([C@H]3OCC(=O)N(C)[C@@H]3CO)cc2)no1,n
CC(=O)NCCC(=O)N1CCCC1C(=O)Nc1cccc(-n2cccn2)c1 (centres undefined),n
C=CCc1cc(-c2c(-c3ccccc3)ncn2CCOCCO)cc(OC)c1O,6.3µM
COc1ccc(C(=O)NC2CCN(C(=O)c3cc4c(=O)[nH]c(C)cn4n3)CC2)cc1,n
CCC(=O)Nc1sc2c(c1C(=O)Nc1ccc(OC)cc1)CCC(C(C)(C)C)C2 (centres undefined),n
CCN1CC2(CCN(Cc3cnn(-c4ccc(F)cc4)c3)CC2)CC1=O,n
O=C(NCCOc1ccccc1)c1cnc2n1CCN(Cc1ccc3[nH]ccc3c1)CC2,13µM
CC(=O)N1CC2(CCCCN2Cc2ccc(Cl)cc2)Cc2ccccc21 (centres undefined),n
CN1C(=O)C2(CCN(C(=O)c3ccccc3)C2)c2ccccc21 (centres undefined),n
COc1ccccc1OCCNC(=O)CCC1CCN(C(=O)c2ccccc2F)CC1,n
CN(C)c1ccc(-c2nnc([C@H]3CCN(Cc4ccccc4F)C3)o2)cc1,n
COc1ccc(CNC(=O)CC2CCCCN(Cc3ccccc3)C2=O)cc1 (centres undefined),n
CCOC(=O)c1nc(Nc2ccc(Cl)cc2)c2c(C)noc2n1,n
COc1ccccc1C(=O)Nc1c(C(=O)N(CCN(C)C)Cc2ccco2)oc2ccccc12,6.3µM
COCc1ncc(C)n1C1CCCNC1 (centres undefined),n
CC(C)c1ccc(S(=O)(=O)N2CCC3(CCCNC3)C2)cc1 (centres undefined),5.01µM
COc1ccc(-c2cc(C(F)(F)F)nc(SCCC(=O)Nc3ccccc3F)n2)cc1,n
FC(F)(F)c1ccc(CN2CCCC3(CC(Cc4ccccc4)=NO3)C2)cc1 (centres undefined),n
O=C1CCN(Cc2cccc(F)c2)CCOCCN1,n
CC(C)N1CNC(=O)C12CCN(C(=O)c1ccc(Cl)cc1)CC2,n
CNC(=O)c1cc(-c2ccc(N3CCOCC3)cc2)cc2c1OCCN2Cc1cccnc1,10µM
CC(C)(O)C#Cc1ccc(CN2CCCC(CCC(=O)Nc3ccccc3F)C2)s1 (centres undefined),n
SMILES,Pf Dd2 inh
N#Cc1ccccc1CN1CCNc2nc(COc3ccccc3)n(Cc3ccccc3)c2C1=O,n
CC(=O)N1CCc2cc(Br)cc(S(=O)(=O)CCC(=O)N3CCN(c4cccc(C)c4C)CC3)c21,n
CC(C)CCNC(=O)C1CCCN(Cc2cccnc2)CCC(=O)NCC1 (centres undefined),n
CNC(=O)C1CN(c2ccc(OC)cc2)C(=O)N1 (centres undefined),n
Cn1cnc(S(=O)(=O)NCC2Cn3cccc3CN2Cc2ccccc2)c1 (centres undefined),n
CCOCCCNC(=O)N1CCC(OC2CCN(Cc3ccccc3)CC2)CC1,n
Cc1ccc2nc(-c3ccc(C)s3)c(Nc3ccc4c(c3)OCCO4)n2c1,n
COc1cc(OC)c(NC(=O)N2CCc3cc(OC)c(OC)cc3C2CC(=O)O)cc1Cl (centres undefined),n
COc1ccc(OC)c(NC(=O)C2CCN(C(=O)N3CC4CC(C3)[C@H]3CCCC(=O)N3C4)CC2)c1 (some centres undefined),n
COc1ccc(CNC2CN(C(=O)OC(C)(C)C)C2)cc1,n
O=C(NCc1cccnc1)C1CCN(Cc2cc3ccccc3n2Cc2ccccc2)CC1,11.2µM
CCOc1ccc(-c2nnc(SCC(=O)NC(C)CC)nc2-c2ccc(OCC)c(OC)c2)cc1OC (centres undefined),n
CCOC(=O)c1noc2ncnc(Nc3cccc(C(F)(F)F)c3)c12,n
COc1ccc(NC(=O)C2=C(C)Nc3ncnn3C2c2ccccn2)cc1 (centres undefined),n
CN(C)C(=O)N1CCN(C(=O)c2noc3c2CCCC3)[C@H]2CS(=O)(=O)C[C@H]21,n
CCOc1ccc(N2C(=O)N(Cc3ccc(C)cc3C)c3ccccc3S2(=O)=O)cc1,10µM
C=CCS(=O)(=O)N1CCCC(CCc2cccc(OC)c2)C1 (centres undefined),n
O=C(c1ccccc1F)N1CCN(c2nc3ncccc3o2)CC1,n
O=C1NC(=NC2CCCCC2)C2(CCCN(Cc3ccsc3)C2)N1c1cc(F)cc(F)c1 (centres undefined),7.9µM
O=C(NCc1cccs1)C1=NO[C@@H]2CN(c3cccnc3)C[C@H]12,n
COc1ccc(CNC(=O)[C@@H]2Cc3cn(CC4CC4)c4cccc(c34)[C@H](CC(C)C)N2)cc1,n
COc1ccc(NC(=O)N2CCc3c(C(=O)NCCCN4CCCC4=O)cccc32)cc1,n
O=C(NC1CC1)C1CCN(C(=O)N2CC3CC(C2)[C@H]2CCCC(=O)N2C3)CC1 (some centres undefined),n
NCc1cccc(-c2cc(F)cc(F)c2)c1,10µM
CCN(C(=O)c1cc2c(=O)oc3ccccc3c2s1)c1cccc(C(F)(F)F)c1,n
SMILES,Pf Dd2 inh
CCN1CCN(C2(C(=O)N3CCC(OC)CC3)Cc3ccccc3C2)CC1,n
CC(C)(C)NC(=O)N1CCCCCNC(=O)CC1c1ccccc1 (centres undefined),n
COCCNC(=O)c1c(C)noc1-c1cc(OC)c(OC)c(OC)c1,n
O=C(Nc1cccc(Cl)c1Cl)N1CCC2(CC1)SCC(=O)N2Cc1ccco1,n
CCc1ccc2nc(N3CCC(C(=O)NCCC(C)C)CC3)sc2c1,n
O=C(c1cccc(Cl)c1)N1CCc2nc(C3CC3)nc(-c3ccc(O)cc3)c2CC1,5µM
O=C(CCC1CCN(S(=O)(=O)c2ccccc2)CC1)N1CCCCC1,n
Cc1ccc(NC(=O)Cn2c(=O)c(-c3noc(C)n3)c3n(c2=O)CCCCC3)cc1,n
COc1nnc(-c2ccc(N3CCCCC3)c(NC(=O)c3ccc(C)cc3)c2)c2ccccc12,n
Cc1cccc(OCC(=O)Nc2nc3c(s2)CC(C(C)(C)C)CC3)c1C (centres undefined),n
COC(=O)[C@H]1CN(C(=O)NC(C)C)CCN1S(C)(=O)=O,n
COC(=O)c1ccc2c(=O)n3nc(Nc4cc(OC)ccc4OC)sc3nc2c1,n
CN(C)c1ccc(NC(=O)CCn2ccn3nc4c(c3c2=O)CCCC4)cc1,4µM
Cc1ccc(S(=O)(=O)N2CCC(CC(=O)NCc3ccccc3)C2)c(C)c1 (centres undefined),n
COc1ccc(NC(=O)Nc2ccc(C)n(CC(=O)Nc3cccc(C)c3)c2=O)cc1,n
O=S1(=O)CCCN1C1CCN(Cc2cccc3ccccc23)CC1,n
COc1ccc(NC(=O)O[C@@H]2CO[C@H]3[C@@H]2OC[C@@H]3NS(=O)(=O)Cc2ccccc2)cc1,n
Cc1ccc(C(=O)N2CCC(C(NC(=O)c3ccccc3C)C(=O)NCC(C)C)CC2)cc1 (centres undefined),7.94µM
